Consider 17 molecules from PubChem BioAssay (NCI).

Test systems include T-47D breast; BT-549 breast; MDA-MB-435 melanoma; SW-620 colon; HCT-116 colon; HCC-2998 colon; KM12 colon; MCF7 breast.
Holding throughout (test): NCI-60 one-dose screen, 48 h (100 = growth as untreated, 0 = no growth, -100 = all killed)
Details in all cases: 10 µM

This is part of a sample that, as a whole, favours compounds with a hit. Of some 83,000 tested, about 20% had one in any assay.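 Activity criterion: percent growth below 10, measured after cells in 96-well plates were exposed to a single compound concentration for 48 hours.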 A number with no mark means an inactive call. Activity calls are given as the source filed them.

As to `CC(=O)OC1CC2C(C)(C)CCC[C@]2(C)C2=C1C(O)=C(C(C)C)C(=O)C2=O` (stereo not given in full), the growth in the experiment with T-47D breast is 0.0935% (active); with BT-549 breast, -21.9% (active); with MDA-MB-435 melanoma it was -37.9% (active); in the experiment on SW-620 colon, -51% (active); with HCT-116 colon, -8.31% (active); in the experiment with HCC-2998 colon it was -76.1% (active). Besides, the growth in the experiment on KM12 colon was -77.7% (active).

For the molecule `CCCCCCCCCCCC[n+]1c(C)cc(N)c2ccccc21`, the growth in the experiment on T-47D breast is -14% (active); in the experiment on BT-549 breast it was -29.7% (active); in the experiment with MDA-MB-435 melanoma it was -6.75% (active); in the experiment with MCF7 breast, -0.77% (active); in the experiment on HCT-116 colon, -4.63% (active).

As for `CCOC(=O)c1cc(C(=O)c2cc(OC)c(OC)c(OC)c2)n2nc(C)ccc12`, the growth in the experiment on T-47D breast was 93.6%; in the experiment on BT-549 breast it was 47.5%; in the experiment with MDA-MB-435 melanoma it was 3.24% (active); with MCF7 breast it was 21.6%; in the experiment on HCT-116 colon, 14.7%; with HCC-2998 colon, 25.9%. Also, in the experiment with KM12 colon, the growth is 28%.

Turning to `CCC(c1ccc(OC)cc1)C(CC)c1ccc(O)c(CN2CCN(C)CC2)c1` (stereo not given), the growth in the experiment with T-47D breast was 39.1%; in the experiment with BT-549 breast, 76.9%; with MDA-MB-435 melanoma it was 33.5%; with MCF7 breast it was 50.9%; with HCT-116 colon, 29.1%; with HCC-2998 colon it was -1.52% (active). Further, the growth in the experiment with KM12 colon was 53.9%.

Take `C=CCN(CC=C)C(=O)[C@H](CC)[C@@H]1CC[C@@H](C)[C@@H]([C@H](C)[C@@H](O)[C@@H](C)C(=O)[C@H](CC)C2O[C@]3(C=C[C@@H](O)[C@]4(CC[C@@](C)([C@H]5CC[C@](O)(CC)[C@H](C)O5)O4)O3)[C@H](C)C[C@@H]2C)O1` (stereo not given in full): the growth with T-47D breast is 9.12% (active); in the experiment with BT-549 breast it was 27.3%; with MDA-MB-435 melanoma it was 6% (active); with MCF7 breast it was 1.92% (active); with HCT-116 colon, 9.64% (active); in the experiment on HCC-2998 colon, 12.6%. Besides, in the experiment with KM12 colon, the growth was 27.5%.

Take `COc1ccc2nc3cc(Cl)ccc3c(N)c2c1`: the growth in the experiment on T-47D breast was -82% (active); in the experiment on BT-549 breast, -95.6% (active); with MDA-MB-435 melanoma, -74.2% (active); in the experiment with SW-620 colon, -70.2% (active); in the experiment on HCT-116 colon, -99.2% (active); in the experiment on HCC-2998 colon, -99% (active). The growth in the experiment on KM12 colon is -84.3% (active).

For `COc1ccc(C(=O)c2ccccc2CN2C(=O)c3ccccc3C2=O)cc1`, the growth in the experiment with T-47D breast was 90.6%; in the experiment with BT-549 breast it was 112%; with MDA-MB-435 melanoma it was 108%; in the experiment with SW-620 colon, 99%; with HCT-116 colon, 101%; with HCC-2998 colon it was 105%. Moreover, the growth with KM12 colon is 107%.

Regarding `O=C(Nc1nc(-c2ccccc2)nc2c1sc(=S)n2-c1ccccc1)C(F)(F)F`, the growth is 71.1% with T-47D breast; 98.9% with BT-549 breast; 99.8% in the experiment on MDA-MB-435 melanoma; 103% with SW-620 colon; 78.8% with HCT-116 colon; 123% in the experiment with HCC-2998 colon. Further, the growth in the experiment on KM12 colon is 91.3%.

Turning to `CC1C(=NC(=O)c2cnccn2)C(C)C(c2ccc(Cl)cc2)NC1c1ccncc1` (stereo not given), the growth with T-47D breast was 78%; with BT-549 breast it was 95.4%; in the experiment with MDA-MB-435 melanoma it was 96.9%; in the experiment with MCF7 breast, 91.3%; in the experiment on HCT-116 colon, 73.6%; in the experiment on HCC-2998 colon, 115%. The growth with KM12 colon was 95.8%.

As to `COc1ccccc1-n1c(-c2sc(NC(C)=O)nc2C)n[nH]c1=S`, the growth is 106% in the experiment with T-47D breast; 93.8% in the experiment with BT-549 breast; 105% in the experiment on MDA-MB-435 melanoma; 97.5% with MCF7 breast; 98.3% with HCT-116 colon; 108% with HCC-2998 colon. In addition, the growth in the experiment on KM12 colon is 108%.

With `COc1cc(CNC(=O)C2CSC3(C)c4ccccc4C(=O)N23)cc(OC)c1OC` (stereo not given), the growth is 87.2% with T-47D breast; 108% in the experiment with BT-549 breast; 105% in the experiment with MDA-MB-435 melanoma; 93.7% with MCF7 breast; 98.1% in the experiment with HCT-116 colon; 95.5% with HCC-2998 colon. Besides, the growth with KM12 colon was 106%.

As to `COc1ccc(C2=Cn3c(CCC(=O)c4nc5ccccc5[nH]4)nnc3SC2)cc1`, the growth with T-47D breast is 81%; in the experiment on BT-549 breast, 104%; in the experiment with MDA-MB-435 melanoma, 90.3%; in the experiment with MCF7 breast, 84.6%; in the experiment with HCT-116 colon, 71.4%; in the experiment on HCC-2998 colon, 127%. Also, the growth in the experiment with KM12 colon is 98.6%.

For `CCC(C)[C@H](NC(C)=O)C(=O)N[C@@H](CCCNC(=N)N)C(=O)N[C@@H](CCCCN)C(=O)N[C@@H](CC1CCC(O)CC1)C(=O)NC(C(=O)N[C@@H](CCSC)C(=O)N[C@@H](CCCNC(=N)N)C(=O)N[C@@]1(C)CCC/C=C\CCC[C@@](C)(C(=O)NC(C(=O)N[C@@H](CCC(=O)O)C(=O)N[C@@H](CC(C)C)C(=O)N[C@H](C(=O)N[C@@H](CCC(=O)O)C(N)=O)C(C)C)[C@@H](C)O)NC(=O)[C@H](CCC(N)=O)NC(=O)[C@H](CC(C)C)NC(=O)[C@H](CC(C)C)NC1=O)[C@@H](C)O` (stereo not given in full), the growth was 78.9% in the experiment with T-47D breast; 117% with BT-549 breast; 105% in the experiment with MDA-MB-435 melanoma; 90.4% with SW-620 colon; 89.1% in the experiment with HCT-116 colon; 103% in the experiment on HCC-2998 colon. Further, in the experiment on KM12 colon, the growth was 96.9%.

With `CCOc1ccccc1/C=N\N=C(\N)N/N=C/c1ccccc1OCC`, the growth was 14.8% in the experiment on T-47D breast; 36% with BT-549 breast; -3.3% (active) with MDA-MB-435 melanoma; 8.26% (active) with MCF7 breast; 24.9% in the experiment with HCT-116 colon.

In the case of `Cc1cc(O)ccc1C1=NN(c2ccc(S(C)(=O)=O)cc2)C(=O)CC1`, the growth was 84.8% in the experiment with T-47D breast; 58.2% in the experiment on BT-549 breast; -8.25% (active) in the experiment with MDA-MB-435 melanoma; 46.6% in the experiment with SW-620 colon; 52.4% with HCT-116 colon; 78.6% in the experiment with HCC-2998 colon. In the experiment on KM12 colon, the growth was 47.6%.

Regarding `N#Cc1c(-c2ccc(Cl)cc2)cc(-c2cc(O)ccc2O)nc1N`, the growth is 8.26% (active) in the experiment on T-47D breast; 22.6% with BT-549 breast; 6.77% (active) in the experiment with MDA-MB-435 melanoma; 8.32% (active) in the experiment on SW-620 colon; 19.8% with HCT-116 colon; 52.7% with HCC-2998 colon. For the same molecule, the growth in the experiment on KM12 colon was 27.2%.

In the case of `COC(=O)C1OC1c1cc([N+](=O)[O-])ccc1OC` (stereo not given), the growth in the experiment on T-47D breast is 70%; in the experiment on BT-549 breast, 107%; in the experiment on MDA-MB-435 melanoma it was 107%; with SW-620 colon, 107%; with HCT-116 colon it was 102%; in the experiment on HCC-2998 colon, 96.1%. Moreover, the growth with KM12 colon is 99.3%.
